Source: PubChem BioAssay (NCI)
This is part of a sample that, as a whole, favours compounds with a hit. Of some 83,000 tested, about 20% had one in any assay.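 A percent growth of 40 corresponds to 60% growth inhibition; 0 means no net growth; -100 means all cells died. Active threshold: below 10.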 Calls of active or inactive are those of the source.

System: HL-60(TB) leukemia
Test: NCI-60 one-dose screen, 48 h (100 = growth as untreated, 0 = no growth, -100 = all killed)
Conditions: 10 µM unless noted

Structure (SMILES) | growth
COc1ccc(/C=C2\CCCC3=C2NC(N)=NC3c2ccc(OC)c(OC)c2)cc1OC (stereo not given) | 42.4% (inactive)
Cc1cc2c(c(C)c1Cl)C(=O)/C(=C/c1ccco1)O2 | 97.5% (inactive)
CCOS(=O)(=O)c1ccc([N+](=O)[O-])cc1 | 95.9% (inactive)
CC(C)n1c2ccc(Br)cc2c2c3c(c4c5ccccc5ccc4c21)C(=O)NC3=O | 100% (inactive)
COc1cc(OC)c(NC(=O)C(Sc2nc(C)cc(C)c2C#N)c2ccccc2)cc1Cl (stereo not given) | 94.1% (inactive)
Nc1ncnc2c1ncn2C1OC(COC(c2ccccc2)(c2ccccc2)c2ccccc2)C(O)C1O (stereo not given) | 8.77% (active)
Cc1occc1-c1n[nH]c(=S)n1N1C(=O)CSC1=S | 99.2% (inactive)
COc1ccc(-c2nc3ccc(-c4nc5ccc(N6CCN(c7ccc(F)cc7)CC6)cc5[nH]4)cc3[nH]2)cc1OC | 46.5% (inactive)
Cc1cc(-c2nc3ccccc3s2)ccc1NC(=O)COc1ccc(Cl)cc1 | 99.1% (inactive)
CC(=O)c1ccc(NC(=O)CSc2nnc(-c3cc(-c4ccc(Cl)cc4)nc4ccccc34)o2)cc1 | 91.3% (inactive)
Cc1cc(C)c(O)c(CNCCCNCc2cc(C)cc(C)c2O)c1 | 48.6% (inactive)
COc1cc(-c2n/c(=C\c3c(O)[nH]c4ccc(Cl)cc34)cc3c2=Nc2ccccc2-3)cc(OC)c1OC | 48.3% (inactive)
Cc1cc2c(C#N)n3c(c2cc1C)C(=O)C(c1ccccc1)Oc1ccccc1-3 (stereo not given) | 36.3% (inactive)
COc1ccc(C(=O)C(CN(C)C)c2ccc(OC)cc2)cc1 (stereo not given) | 36% (inactive)
O=S(c1ccccc1)c1ccc2nnnn2n1 (stereo not given) | 42.5% (inactive)
CCc1ccc(-c2nnc(COc3ccc(-c4nc5ccc(C)cc5[nH]4)cc3OC)o2)cc1 | 6.14% (active)
CC12O[C@H](C[C@@H](O)[C@H]1O)n1c3ccccc3c3c4c(c5c6ccccc6n2c5c31)C(=O)N(CCCN)C4=O | 4.62% (active)
C/C(=N\O)c1ccccn1 | 112% (inactive)
C=C1C(=O)O[C@H]2[C@H]1CC/C(COC(=O)NCC(C)c1ccc(CC(C)C)cc1)=C\CC[C@@]1(C)O[C@@H]21 (stereo not given in full) | -29.8% (active)
COc1ccc(-c2nc(C#N)c(NCC(c3ccco3)N3CCCC3)o2)cc1 (stereo not given) | -14.1% (active)

Structure (SMILES) | growth
CCOC(=O)c1nc(Nc2cc(C)[nH]n2)c2ccccc2n1 | 106% (inactive)
CCCCCCCCCCn1cc[n+](C)c1 | 51.9% (inactive)
COc1nc2c(c(=O)n1C)CN(c1ccccc1)C(=O)C(C)N2 (stereo not given) | 94% (inactive)
COc1ccc2[nH]cc(-c3noc(C(=O)c4cn(C)c5ccc(F)cc45)n3)c2c1 | 81.7% (inactive)
CCOC(=O)C1=C(C)NC(SCc2cc(=O)oc3ccc(F)cc23)=N[C@@H]1c1cccc2ccccc12 | 78.4% (inactive)
CCCn1nc(-c2ccccc2)c2c(-c3ccccc3)onc2c1=O | 69.6% (inactive)
COc1ccc2nc(-c3ccc(-n4cncc4-c4ccc(OC)c(N)c4)cc3)sc2c1 | 80.7% (inactive)
S=c1[nH]nc(CSc2ncnc3c2c(-c2ccccc2)cn3-c2ccc(Cl)cc2)o1 | 101% (inactive)
CCOC(=O)NC1=NCC(C)(C)S1 | 67.9% (inactive)
CCCCCCCCCCCCCCCCCC[n+]1ccc2c(C)c3c(c(C)c2c1)c1cc(O)ccc1n3CC | 30.2% (inactive)
CC(=O)c1ccc2oc(=O)n(Cc3ccc(C#N)cc3)c(=O)c2c1 | 109% (inactive)
C=C1C(=O)O[C@H]2[C@H]1CC/C(COC(=O)n1ccnc1C)=C\CC[C@@]1(C)O[C@@H]21 | 83.2% (inactive)
CCCCC/C=C\C/C=C/CCCCCCCCNC(=O)Nc1ccc([N+](=O)[O-])cc1 | 4.75% (active)
O=C1N=c2ccccc2=C1c1sc(=S)n(C2CC(=O)N(c3ccc(Cl)cc3)C2=O)c1O (stereo not given) | 101% (inactive)
COc1cc(-c2nccc3[nH]c(-c4cccc5[nH]ccc45)nc23)cc(OC)c1OC | -41.1% (active)
COc1ccc(/C=C/C(=O)Nc2ccc(-c3nc4ccc(OC)cc4s3)cc2)cc1 | 99.3% (inactive)
Cc1cc2c3ccccc3ccc2[n+]2ccccc12 | 46.2% (inactive)
CCN(CC)C(=O)C1=C(C)NC(=O)NC1c1ccc2c(c1)OCO2 (stereo not given) | 101% (inactive)
CCN(CC)c1ccc(/C=C2\SC(=O)C(Nc3nnc(-c4cccnc4SCc4ccccc4)o3)C2=O)cc1 (stereo not given) | 19.4% (inactive)
O=S(=O)(c1cc(Cl)ccc1O)c1cc(Cl)ccc1O | 74.2% (inactive)
